Laboratory results: PubChem BioAssay (NCATS)
Where “and” joins values, the source holds several entries; their conditions need not be identical. Identical values can stand only once. Records with an inconclusive call do not appear. Values without a mark were called inactive. Calls of active or inactive are those of the source. The call rests on the fitted dose curve; in most records, active means well fitted cell-killing curve with a large enough effect; inconclusive means small, poorly fitted or top-dose-only effect, or effect the other way; inactive means no such curve, though single readings can be large or run the other way.

Experiment: Viability qHTS for spleen associated tyrosine kinase inhibitor (SYKi) naive MV4-11 cells (AID 1963823); further: nearly all actives have a fitted effect of over 40% in size
Settings: MV4-11 AML viability, CellTiter-Glo luminescence, 72 h; series mostly up to 45 µM; viability (% of control): at the top concentration
Procedure, shortened: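 Viability of MV4-11 AML cells lacking prior SYK inhibitor exposure is scored by CellTiter-Glo luminescence following 72 hr compound incubation at 37 C, 5% CO2, seeded at 500 cells per well.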
Potency means the concentration at half of the fitted maximal effect.

SMILES	Potency	viability (% of control)
O=S(=O)(c1cccc2c(I)cccc12)N1CCCNCC1	7.42 µM (active)	–
N#Cc1ccc(-c2c(-c3ncn[nH]3)sc(N3CCOCC3)c2C#N)c(F)c1	3.26 µM (active) and 3.32 µM (active)	–
CCOC(=O)c1ccc(N)cc1	–	74.6%
CCCCNc1ncc2c(-c3ccc(CN4CCN(C)CC4)cc3)cn(C3CCC(O)CC3)c2n1 (stereo not drawn)	0.0105 µM (active)	–
CCCS(=O)(=O)c1nc(NC2CC2)cc(-c2ccc3c(ccn3C3CC(C)(C)NC(C)(C)C3)c2)n1	1.75 µM (active)	–
COC1(c2sc3c(N4CCOCC4)nc(-c4cnc(N)nc4)nc3c2C)COC1	0.231 µM (active)	–
CCS(=O)(=O)CCn1c([N+](=O)[O-])cnc1C	–	82.7%
CCCC(CCC)C(=O)Nc1ccn([C@@H]2O[C@H](CO)[C@@H](O)C2(F)F)c(=O)n1	0.411 µM (active)	–
CNC(=O)Cn1cc(-c2ccc3c(c2)C(F)CC32NC(=O)N(CC(=O)N(Cc3ccc(F)cc3)C(C)C(F)(F)F)C2=O)cn1 (stereo not drawn)	0.0417 µM (active)	–
O=C(O)CCCC[C@@H]1SC[C@@H]2NC(=O)N[C@@H]21	–	93.4%
O=C(Nc1ncc(SCCN2CCCC2)s1)[C@]1(c2ccc(S(=O)(=O)C3CC3)cc2)C[C@H]1C1CCCCC1	7.42 µM (active)	–
CC#C[C@@H](CC(=O)O)c1ccc(OCc2cccc(-c3ccc(C(F)(F)F)cc3)c2)cc1	18.6 µM (active)	–
Cc1c[nH]c(/C=C2\C(=O)Nc3ccccc32)c1CCC(=O)O	0.468 µM (active)	–
Nc1cc(-c2ccncc2)c[nH]c1=O	–	98.5%
COc1cc(C(=O)NC2CCCNC2)cc(OC)c1OC (stereo not drawn)	–	89.8%
COC(=O)C1=C(C)NC(C)=C(C(=O)O[C@@H]2CCCN(Cc3ccccc3)C2)[C@@H]1c1cccc([N+](=O)[O-])c1	21.1 µM (active) and 13 µM (active)	–
CCN(CC)CCOc1ccc(/C(=C(\Cl)c2ccccc2)c2ccccc2)cc1	9.44 µM (active) and 8.2 µM (active)	–

SMILES	Potency	viability (% of control)
CN(C)/C(N)=N/C(=N)N	inactive	–
CCCCCCCCCCOCC(O)CN (stereo not drawn)	23.7 µM (active)	–
C[C@@H]1C[C@H](N)C[C@H](c2ccncc2NC(=O)c2ccc(F)c(-c3c(F)cccc3F)n2)C1	1.18 µM (active)	–
C=CC[C@@H]1/C=C(\C)C[C@H](C)C[C@H](OC)[C@H]2O[C@@](O)(C(=O)C(=O)N3CCCC[C@H]3C(=O)O[C@H](/C(C)=C/[C@@H]3CC[C@@H](O)[C@H](OC)C3)[C@H](C)[C@@H](O)CC1=O)[C@H](C)C[C@@H]2OC	18.6 µM (active)	–
CN(C)Cc1cccc(N=C(c2ccccc2)c2c(O)[nH]c3cc(C(N)=O)ccc23)c1	0.468 µM (active)	–
CCOc1cc2ncc(C#N)c(Nc3ccc(OCc4ccccn4)c(Cl)c3)c2cc1NC(=O)/C=C/CN(C)C	126 nM (active) and 525 nM (active)	–
N#C/C(=C\c1ccc(O)c(O)c1)C(=O)NCc1ccccc1	13.2 µM (active)	–
CCN1/C(=C/C=C/c2sc3ccccc3[n+]2CC)Sc2ccccc21	0.0184 µM (active)	–
CCO[C@@H]1O[C@H](C(COCc2ccccc2)OCc2ccccc2)[C@H](OCc2ccccc2)[C@H]1O (stereo partly drawn)	15 µM (active)	–
Cc1[nH]c(/C=C2\C(=O)Nc3ccc(F)cc32)c(C)c1C(=O)NCCN1CCCC1	51.7 nM (active) and 14.4 nM (active)	–
COc1ccc(S(=O)(=O)N(CCO)c2ccccc2CN(C)C/C=C/c2ccc(Cl)cc2)cc1	4.68 µM (active)	–
CC(=O)c1cc2c(o1)C(=O)c1ccccc1C2=O	1.18 µM (active)	–
COC(=O)C1=C(C)NC(COC(N)=O)=C(C(=O)OC(C)C)C1c1cccc(Cl)c1Cl (stereo not drawn)	21.1 µM (active)	–
COc1cc2c(cc1O)CCN[C@]21CS[C@@H]2c3c(OC(C)=O)c(C)c4c(c3[C@H](COC1=O)N1[C@@H]2[C@H]2c3c(cc(C)c(OC)c3O)C[C@@H]([C@@H]1O)N2C)OCO4	0.0014 µM (active)	–
O=C(NOCCO)c1ccc2cncn2c1Nc1ccc(I)cc1F	2.06 µM (active)	–
CC(C)(O)[C@H]1CC[C@@](C)([C@H]2[C@@H](O)C[C@@]3(C)[C@@H]4C[C@H](O[C@@H]5O[C@H](CO)[C@@H](O)[C@H](O)[C@H]5O)[C@H]5C(C)(C)[C@@H](O[C@@H]6OC[C@@H](O)[C@H](O)[C@H]6O)CC[C@@]56C[C@@]46CC[C@]23C)O1	–	95.2%
